Screening data from PubChem BioAssay.
DT40 TDP1 CPT: growth inhibition of DT40 Tdp1-/-;hTDP1 cells with camptothecin (screen for TDP1 inhibitors) | Potency, µM (highest dose often 46.2 µM), most hits filed as inhibitors | chicken DT40 Tdp1-/-;hTDP1 cells + 20 nM CPT, ATP luminescence, 48 h | hit rate 12% among 420,000; also: nearly all actives have a fitted effect of over 55% in size
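Cell growth measured by CellTiter-Glo luminescence after a minimum 48 h, 37 C compound exposure with 20 nM CPT in Tdp1-knockout DT40 cells stably expressing hTDP1, seeded 400/well; qHTS titration format.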
DT40 TDP1 no CPT: qHTS for Inhibitors of human tyrosyl-DNA phosphodiesterase 1 (TDP1): qHTS in cells in absence of CPT | DT40 Tdp1-/- hTDP1 cells, no CPT, ATP luminescence, 48 h | Potency, µM (titrated, usually from 46.2 µM), most hits filed as inhibitors | hit rate 15% among 420,000 | AID 686978, 2013; also: nearly all actives have a fitted effect of over 55% in size
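A cellular qHTS used chicken DT40 cells lacking endogenous Tdp1 but carrying stably transfected human TDP1. Compounds were applied without camptothecin, and cell growth kinetics were judged by ATP-dependent luminescence after ≥48 hr.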
PLK1 PBD inh: PLK1 (human) polo-box domain binding inhibition. P53350. Plk1 PBD binding of FITC phosphopeptide, fluorescence polarization. Potency, µM, hits mostly inhibitors. hit rate 2.8% among 360,000. AID 720504; also: series mostly up to about 57 µM; nearly all actives have a fitted effect of over 65% in size
TDP1 block: blocks human tyrosyl-DNA phosphodiesterase 1 | Q9NUW8 | recombinant TDP1, AlphaScreen DNA substrate cleavage | Potency, µM (titrated, usually from 130 µM), actives largely listed as inhibitors | hit rate 0.28% among 350,000; also: nearly all actives have a fitted effect of over 40% in size
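Enzyme-compound mixtures sat 15 min at room temperature, followed by a 5 min reaction with 15 nM final substrate and 10 min with AlphaScreen beads. Recombinant human Tdp1 was used at 1 nM final.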
GCN5L2 inh: GCN5L2 (KAT2A) acetyltransferase inhibition; GCN5L2 HAT assay, ThioGlo1 CoA-SH fluorescence; Potency, µM (top dose mostly 58.9 µM), actives largely listed as inhibitors; hit rate 0.21% among 390,000
Target sequence (Q92830 whole entry, looked up): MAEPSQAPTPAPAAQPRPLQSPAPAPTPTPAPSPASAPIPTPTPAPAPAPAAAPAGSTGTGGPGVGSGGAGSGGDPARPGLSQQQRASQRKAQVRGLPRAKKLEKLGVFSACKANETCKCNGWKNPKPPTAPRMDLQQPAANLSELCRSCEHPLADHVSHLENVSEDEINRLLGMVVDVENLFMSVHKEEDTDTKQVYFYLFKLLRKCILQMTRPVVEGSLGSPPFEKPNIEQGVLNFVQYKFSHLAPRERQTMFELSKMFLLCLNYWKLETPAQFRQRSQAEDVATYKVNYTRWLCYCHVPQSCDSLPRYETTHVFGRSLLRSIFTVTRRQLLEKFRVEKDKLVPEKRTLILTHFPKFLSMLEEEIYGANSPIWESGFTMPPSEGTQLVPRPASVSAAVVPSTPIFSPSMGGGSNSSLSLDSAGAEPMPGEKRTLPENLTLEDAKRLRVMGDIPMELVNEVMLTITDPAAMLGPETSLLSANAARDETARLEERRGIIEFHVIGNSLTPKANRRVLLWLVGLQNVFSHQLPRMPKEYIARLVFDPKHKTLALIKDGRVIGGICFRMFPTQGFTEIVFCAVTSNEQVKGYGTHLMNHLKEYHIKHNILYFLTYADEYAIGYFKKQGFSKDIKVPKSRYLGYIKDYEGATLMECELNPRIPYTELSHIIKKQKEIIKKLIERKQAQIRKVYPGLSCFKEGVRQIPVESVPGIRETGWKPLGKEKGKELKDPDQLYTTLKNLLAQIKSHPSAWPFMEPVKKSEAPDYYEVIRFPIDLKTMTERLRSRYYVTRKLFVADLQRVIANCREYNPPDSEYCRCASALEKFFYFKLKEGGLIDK
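GCN5L2 (20 nM) in 50mM HEPES pH 7.5, 0.1mM EDTA, 0.01% Tween-20 preincubated 15 min with compounds at room temperature. Reaction started with H3(1-25) 75uM, acetyl-CoA 70uM, ThioGlo1 50uM; CoA-thiol fluorescence (Ex340/Em540) read at 0 and 20 min.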
VDR inhibitor: vitamin D3 receptor (human) inhibition; P11473; VDR-SRC2-3 peptide fluorescence polarization, 2 h; Potency, µM, hits mostly inhibitors; hit rate 0.93% among 400,000
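Inhibition of the VDR/SRC2-3 peptide interaction is quantified by fluorescence polarization. Compounds (23 nl, pintool) incubate with the reagents for 2 hours at ambient room temperature.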
Hits are given with their value; - = inactive; ? = inconclusive; . = no result shown; [ ] = another dose, or the depositor's remark. Hits are enriched below; roughly 18% of the tested compounds scored in any of these assays. Calls follow the shape of the dose curve; as a rule, active = well fitted curve in the direction sought with a large enough effect; inconclusive = small, poorly fitted or top-dose-only effect, or another doubt; inactive = no such curve, though single readings can be large; an effect the other way counts as inactive or inconclusive.

SMILES	DT40 TDP1 CPT	DT40 TDP1 no CPT	PLK1 PBD inh	TDP1 block	GCN5L2 inh	VDR inhibitor
C/C=C(/C(=C/C)c1ccc(O)cc1)c1ccc(O)cc1	?	?	-	-	-	-
Cn1cnc([N+](=O)[O-])c1S(=O)(=O)Oc1ccccc1	0.65µM	1µM	?	.	.	25µM
Cn1c(=O)c2c(nc(NCCCO)n2C/C=C/c2ccccc2)n(C)c1=O	18.4µM	18.4µM	-	-	-	-
C/C(=N\Nc1ccccn1)c1ccc2c(c1)OCO2	18µM	?	-	-	-	-
Cc1ccc(C(=O)c2cnc3cc4c(cc3c2S(=O)(=O)c2ccccc2)OCCO4)cc1	18.4µM	23.1µM	-	-	?	-
COc1ccccc1NC(=O)Cn1cc(S(=O)(=O)Cc2ccccc2)c2ccccc21	?	?	.	-	?	-
COc1ccc(Cl)cc1NC(=S)NCc1ccc(S(N)(=O)=O)cc1	-	?	-	-	-	-
O=C(c1ccccc1)C(Nc1cccc([N+](=O)[O-])c1)c1ccccc1 (stereo not drawn)	?	?	-	.	.	-
O=C1C2C3CCCC3=C3CCCC3C2C(=O)N1c1ccccc1Cl (stereo not drawn)	.	.	.	-	.	-
O=C(Nc1cc(-c2ccccc2F)nn1-c1ccccc1)c1ccccc1Br	18µM	21µM	.	-	-	-
Cc1c(Nc2cc(Cl)c3nonc3c2[N+](=O)[O-])c(=O)n(-c2ccccc2)n1C	1.3µM	2.06µM	1.19µM	-	-	?
CCOC(=O)C(=CNc1ccc(NC2=NCC(C)S2)cc1)C(=O)OCC (stereo not drawn)	9.2µM	6.51µM	-	-	-	-
COc1ccc(Nc2ncccc2C(=O)Nc2ccccc2)cc1	23µM	29µM	2.7µM	-	-	-
Cc1cccc(C)c1OCc1cc(C(=O)N2CCC(c3ccncc3)CC2)no1	9.2µM	5.2µM	-	-	-	-
Cc1ccc(NC(=O)Cn2nc(-c3ccccc3Cl)ccc2=O)c(Br)c1	-	-	-	-	-	-
O=c1[nH]c(O)c(/C=C2\C=Nc3ccccc32)[nH]1	-	-	-	-	-	-
COc1cc2c(=O)[nH]c3cc([N+](=O)[O-])ccc3c2cc1[N+](=O)[O-]	8.2µM	6.5µM	-	.	.	.
Cc1ccccc1NC(=O)CSc1ncc2c(n1)-c1ccccc1N(C)S2(=O)=O	?	-	.	-	-	-
CCN(CC)C(=O)c1sc2c(c1C)c(=O)n(Cc1ccccc1)c(=O)n2Cc1ccccc1C	?	?	.	-	-	-
O=C(O)c1[nH]c2ccccc2c1C(c1c(F)cccc1Cl)c1c(C(=O)O)[nH]c2ccccc12	-	-	?	.	-	?
COc1cc(/C=N\NC(=O)CC#N)ccc1OC/C=C/c1ccccc1	26µM	?	-	-	-	-
Cc1cccc(OCc2nnc(SCC(=O)Nc3cccc(C(=O)N4CCOCC4)c3)n2C)c1	-	-	-	-	-	-
COc1ccc(S(=O)(=O)Nc2cc(S(=O)(=O)c3ccccc3)c(O)c(C)c2C)cc1	-	-	.	-	-	-
COc1cccc(CN(C)C(=O)c2cccc(S(=O)(=O)N3CCN(c4ccc(F)cc4)CC3)c2)c1OC	21µM	13µM	-	-	-	-
CCOC(=O)c1cc(-c2ccccc2)n(CCCC(=O)Nc2ccc(C)c(Cl)c2)c1C	?	23.1µM	.	-	-	-
SMILES	DT40 TDP1 CPT	DT40 TDP1 no CPT	PLK1 PBD inh	TDP1 block	GCN5L2 inh	VDR inhibitor
CC(C)N1CCCC(C)(C(=O)Nc2cccc(Oc3ccccc3)c2)C1 (stereo not drawn)	?	13µM	-	.	.	.
Cc1ccc(NC(=O)CN2C(=S)NC(C)(C)CC2C)cc1Cl (stereo not drawn)	?	?	?	-	-	-
COc1ccc(C(=O)Nc2cccc(/C=C/c3nc4ccccc4c(=O)[nH]3)c2)cc1	9.2µM	6.5µM	-	-	?	-
COc1ccc(-c2oc3ncn4nc(COc5c(C)cccc5C)nc4c3c2-c2ccc(OC)cc2)cc1	?	?	.	-[12.3 µM]	-	-
Cc1ccc(N2CCN(S(=O)(=O)c3cc(Br)cc4c3N(C(=O)C3CC3)CC4)CC2C)cc1 (stereo not drawn)	13µM	16µM	.	-	-	-
Cc1cccc2cc(CN(CC(C)C)S(=O)(=O)c3ccccc3)c(=O)[nH]c12	?	23µM	-	-	-	-
CC1(C(=O)Nc2cccc(Oc3ccccc3)c2)Cc2c(-c3ccc4c(c3)OCO4)ccnc2O1 (stereo not drawn)	?	13µM	-	.	.	.
COc1cc(OC)cc(C(C(=O)NCc2ccccc2)N(Cc2ccco2)C(=O)c2ccno2)c1 (stereo not drawn)	?	23.1µM	-	-	?	-
C=C1C=C(C(F)F)n2ncc(C(=O)NCc3ccc(Cl)cc3)c2N1	-	-	.	.	.	.
CCC1(C)Cc2ccccc2-c2nc3n(c(=O)c21)CC(C(=O)O)S3 (stereo not drawn)	-	-	-	-	-	-
CN(C)CCCN(C(=O)CCSc1ccccc1)c1nc2cc3c(cc2s1)OCO3	8.2µM	13µM	-	-	-	-
COCCNc1nc2c(c(=O)n(C)c(=O)n2C)n1Cc1cccc(C(F)(F)F)c1	3.26µM	3.66µM	-	-	-	-
O=C(Cn1cccc1C(=O)c1ccccc1)NCCc1ccc(Cl)cc1	?	-	24µM	-	-	-
Cc1ccc(C(=O)Nc2ccc(S(=O)(=O)N3CCOCC3)cc2)cc1	-	-	-	-	-	-
CC(c1ccccc1)C1CC(=O)N(Cc2ccco2)C1=O (stereo not drawn)	?	21µM	-	-	-	-
O=C(Cc1ccc(NC(=O)N2CCCCc3ccccc32)cc1)Nc1ccccc1Br	?	20.6µM	.	-	-	-
CCCn1c(SCC(=O)NCc2ccc(F)cc2)n[nH]c1=O	-	-	21.2µM	-	-	-
CC(=O)Nc1cc(-c2ccc(C(=O)N3CCOCC3)cc2)cn2c(-c3ccc(F)c(Cl)c3)cnc12	23.1µM	16.4µM	-	.	.	.
COc1ccc(NC(=O)c2cc(C3CCCCN3S(=O)(=O)c3ccc(F)cc3F)on2)c(C)c1 (stereo not drawn)	?	15µM	-	.	.	.
CSc1nn(Cc2cccc(F)c2)c(N(C(C)=O)C(C)=O)c1S(=O)(=O)c1ccccc1	-	?	.	-	-	-
Cc1cccc(C)c1NC(=O)Cn1c(=O)n(Cc2ccc(C(=O)NCc3ccco3)cc2)c(=O)c2sccc21	20.6µM	23.1µM	.	.	-	-
COc1ccc(C(CC(=O)N2CCN(c3ccccc3)CC2)c2c(OC)cc(OC)c3ccc(=O)oc23)cc1 (stereo not drawn)	20.6µM	?	-	-	-	-
Cc1nn(-c2ccccc2)c2nc(N)c(C#N)c(-c3ccc(F)cc3)c12	18µM	26µM	-	-	-	-
COc1cc(OC)c2ccc(=O)oc2c1C(CC(=O)N1CCCC(C)C1)c1ccc2c(c1)OCO2 (stereo not drawn)	?	?	-	.	-	-
CCOC(=O)c1ccc(N2C(=O)C3CCCN3C2=S)cc1 (stereo not drawn)	-	-	12µM	-	-	-
O=[N+]([O-])c1ccc(-c2nc3ccc([N+](=O)[O-])cc3[nH]2)cc1	13µM	9.2µM	-	-	-	-
CN1CCN(c2ccc(C(F)(F)F)cc2NC(=O)Nc2ccccc2)CC1	?	?	-	.	-	-
C=C1C(=O)[C@]23C[C@H]1CC[C@H]2[C@]1(C)[C@@H](OC(C)=O)CC[C@@](C)(C(=O)OC)[C@H]1C[C@@H]3OC(C)=O	0.581µM	0.92µM	?	.	.	.
CCOC(=O)c1sc(N(Cc2ccccc2)C(=O)CCl)nc1C	?	20.6µM	-	.	-	?
